Compounds with a hit are over-represented: about 0.9% of the library has one in this group of screens.
PPARg SRC2 recr = agonists of SRC-2 recruitment by human PPARgamma; P37231; PPARgamma LBD-SRC-2 recruitment, biochemical; activation, % at 8 µM; 200,000 tested, 0.34% active; in the data active = activation above about 22%;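 note: 0% = vehicle and 100% = reference agonist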
Target sequence (P37231 whole entry, looked up, the tested form may be a part): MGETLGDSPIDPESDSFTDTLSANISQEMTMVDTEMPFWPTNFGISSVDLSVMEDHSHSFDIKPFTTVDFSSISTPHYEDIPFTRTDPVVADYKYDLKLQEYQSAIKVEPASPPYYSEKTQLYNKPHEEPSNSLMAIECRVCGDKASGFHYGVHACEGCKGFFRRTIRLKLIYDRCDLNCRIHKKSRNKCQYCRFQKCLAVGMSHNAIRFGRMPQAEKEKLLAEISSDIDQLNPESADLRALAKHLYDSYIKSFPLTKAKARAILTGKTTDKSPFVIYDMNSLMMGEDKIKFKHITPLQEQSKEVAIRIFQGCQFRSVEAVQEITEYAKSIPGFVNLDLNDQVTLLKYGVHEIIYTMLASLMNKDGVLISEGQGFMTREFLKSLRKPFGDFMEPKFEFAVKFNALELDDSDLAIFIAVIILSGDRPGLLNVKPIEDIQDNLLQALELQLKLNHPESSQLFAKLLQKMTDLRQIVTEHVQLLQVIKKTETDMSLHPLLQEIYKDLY
SRC3 TRFRET art = flags TR-FRET format artefacts in PPARgamma SRC-3 recruitment agonist screen; TR-FRET artefact counter-screen, PPARgamma/SRC-3 format; stronger effect = higher value; TR-FRET ratio at 8 µM; 99,000 tested, 0.39% active; AID 1048
SRC1 TRFRET art = TR-FRET artefact, counter-screen to PPARgamma/SRC-1 agonist assay. TR-FRET detection artefact counter-screen, emission ratio; stronger effect = higher value. TR-FRET ratio at 8 µM. 99,000 tested, 0.34% active; in the data active = TR-FRET ratio above about 2300
TR-FRET SRC-2 ct = TR-FRET artefact, counter-screen to PPARgamma/SRC-2 agonist assay; TR-FRET ratio at 8 µM; stronger effect = higher value; AID 1049; 200,000 tested, 0.4% active
PPARg SRC3 recr = agonists of human PPARgamma SRC-3 coactivator recruitment | biochemical PPARgamma/SRC-3 coactivator recruitment assay | activation, % at 8 µM | 200,000 tested, 0.26% active | AID 731; in the data active = activation above about 23%;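 note: 0% = DMSO and 100% = reference agonist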
PPARg SRC-1 ag = promotes SRC-1 coactivator recruitment by human PPARgamma; 200,000 tested, 0.41% active; PPARgamma-SRC-1 coactivator recruitment biochemical assay; activation, % at 8 µM; in the data active = activation above about 19%;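 note: 0% = DMSO and 100% = reference agonist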
* marks the source's active call; other numbers are inactive results; · = no result shown. Cut-off read from the data, not from the text of the source, unless noted: active = TR-FRET ratio above about 2000; inactive = the rest.

SMILES	PPARg SRC2 recr	SRC3 TRFRET art	SRC1 TRFRET art	TR-FRET SRC-2 ct	PPARg SRC3 recr	PPARg SRC-1 ag
CCCC(=O)Nc1nnc(-c2ccco2)s1	5	·	·	1854	7	13
CCc1cc2cc3c(cc2nc1SCC(=O)Nc1cc(C)on1)OCO3	5	·	·	1540	3	36*
CCOc1cccc(C(=O)Nc2nc(-c3ccc(S(=O)(=O)N4CCOCC4)cc3)cs2)c1	18	·	·	2173*	19	14
N#Cc1c(-c2ccccc2Cl)cc(-c2ccccc2)nc1Br	6	2059*	1792	1773	6	-2
COc1ccc(S(=O)(=O)N2CCN(C3Cc4ccccc4C3)CC2)cc1	-1	2079*	1748	1352	6	-6
CC(=O)c1sc(NC(=O)c2ccc(C(C)(C)C)cc2)nc1C	16	2151*	2152	1990*	17	20
CCCCCC1(C(=O)OCC)CC(CSC(=N)N)OC1=O (stereo unspecified)	1	1603	1797	1525	0	0
CCCC(=O)NCc1ccc2c(c1)cc(C)n2C	-2	·	·	1636	-1	9
O=c1c2c(-c3cccs3)csc2ncn1-c1ccccc1	0	·	·	1481	2	-2
O=C(COc1ccc(Cl)cc1)NCc1nnc(SCC(=O)N2CCCCC2)o1	3	·	·	1528	2	-1
O=C1c2ccccc2C(=O)N1Cc1ccc2c(c1)OCO2	-6	·	·	1414	-7	-6
CCCCCCC1CCC(C(=O)Nn2c(C)nc3ccccc3c2=O)CC1 (stereo unspecified)	22*	·	·	1723	-4	5
Cn1cccc1CC(=O)N/N=C/C(Cl)=C/c1ccccc1	-1	1886	2381*	1579	7	4
Cc1nnc(SC(C)C(=O)Nc2ccc(Cl)cn2)n1Cc1ccccc1 (stereo unspecified)	1	1631	1869	1728	0	4
COc1ccc(-c2cc(-c3ccc(Br)cc3)nc3ncnn23)cc1OC	18	·	·	2400*	19	13
Cc1cc(C(=O)N/N=C/c2cccc([N+](=O)[O-])c2O)n[nH]1	18	2114*	2259	1799	4	8
Cc1ccc(NS(=O)(=O)c2ccc(OCC(=O)NCc3cccnc3)cc2)cc1	27*	1701	1921	1614	4	2
O=c1c2sc(-c3ccccc3)cc2nc2n1CCC2	6	·	·	1627	4	-6
O=C(COc1ccccc1)NCC(=O)N/N=C/c1ccccc1	3	1634	1825	1602	2	5
CC(=O)Nc1ccc(C(=O)Nc2nc(-c3cccnc3)cs2)cc1	-5	1482	1713	1466	1	11
CCCCOC(=O)N/N=C/C=C/c1ccccc1	-1	1739	2344*	1669	6	11
CC1(C)Cc2c(C#N)c(SCC(=O)c3ccccc3)nc(N3CCOCC3)c2CS1	7	·	·	2038*	2	8
CCOC(=O)c1c(NC(=O)C2=C(C)NC(=S)NC2c2ccc(C)cc2)sc(C)c1C (stereo unspecified)	3	1630	2914*	1494	2	16
O=C(Nc1ccc2nc(-c3cccs3)[nH]c2c1)c1cccs1	-1	·	·	1449	1	-2
Cc1csc(C(C#N)C(=O)c2ccncc2)n1 (stereo unspecified)	31*	1733	1677	2112*	4	11
SMILES	PPARg SRC2 recr	SRC3 TRFRET art	SRC1 TRFRET art	TR-FRET SRC-2 ct	PPARg SRC3 recr	PPARg SRC-1 ag
COC(=O)c1sc(NC(=S)NC(=O)c2ccccc2F)nc1C	12	1927	2321*	2016*	14	13
Cc1nc2ccccc2c(=O)n1NC(=O)c1ccco1	12	·	·	2082*	7	-2
CCOC(=O)COc1ccc(/C=C2\NC(=S)N(CC)C2=O)cc1	94*	1401	1582	3635*	0	-6
CCCCOc1ccc(/C(O)=C2/C(=O)C(=O)N(CCCOC)C2c2ccncc2)cc1C (stereo unspecified)	8	·	·	1842	11	5
COc1cc(NC(=S)NNC(=O)C(C)(C)O)cc(OC)c1	-6	1559	1750	1424	-1	-6
Cc1cc(C)n(C(=O)c2nn(C)c(C)c2[N+](=O)[O-])n1	7	·	·	1347	-2	0
CCCn1c(NC(=O)c2ccc(F)cc2)nc2ccccc21	2	1516	1892	1479	3	-1
COc1cc(-c2nc3ccccn3c2/N=C/c2cc(OC)c(OC)c(OC)c2)ccc1O	26*	·	·	1665	19	23*
COc1c(OC)c(O)c2c(=O)cc(-c3c(O)cccc3O)oc2c1OC	2	1661	1922	1598	0	21*
O=S(=O)(NCCCc1ccccc1)c1cccc2nsnc12	-1	1545	2029	1705	-1	0
COc1ccc(NS(=O)(=O)c2cc(C(=O)N3CCN(C(C)=O)CC3)ccc2Cl)cc1	4	1487	1848	1500	7	3
COC(=O)c1cc(-c2ccc3c(c2)OCO3)nc2ccccc12	-2	1427	1725	1616	-2	-1
CCc1cccc2c(C(=O)COC(=O)c3cccc(S(=O)(=O)N(C)C4CCCCC4)c3)c[nH]c12	5	1369	1622	1645	-1	4
C=CCn1c(SCC(=O)Nc2c(C)nn(Cc3ccccc3)c2C)nnc1C(O)c1ccccc1 (stereo unspecified)	5	·	·	1603	2	-2
CN1/C(=C\C(=S)Nc2ccccc2)C(C)(C)c2ccccc21	-1	1715	1780	1974*	2	8
Cc1cc(N2C(=O)C(O)=C(C(=O)c3cccs3)C2c2cccc(O)c2)no1 (stereo unspecified)	6	·	·	1443	-4	-2
NC(N)=N/N=C/c1ccc(Br)cc1	-1	1566	1941	1681	5	10
Cc1c(C(=O)Nc2c(F)cccc2F)sc2ncnc(N3CCN(c4ccccc4)CC3)c12	5	2183*	2137	1813	3	4
Cc1nnc(NC(=O)c2nn(CC(C)C)c(=O)c3ccccc23)s1	-5	1608	2336*	1528	0	4
COC(=O)c1ccc(CSc2ncnc3ccccc23)o1	0	·	·	1478	0	14
O=C(Nc1ccccc1Br)C1CCC(=O)N1Cc1ccccc1Cl (stereo unspecified)	3	·	·	1493	-3	-2
Cc1cc(C)cc(N2C(=O)CSC2c2cccs2)c1 (stereo unspecified)	11	1827	1726	1989*	0	7
N#Cc1ccc(-c2ccccc2)nc1SCC(=O)c1cc2ccccc2oc1=O	5	·	·	1700	10	64*
O=c1c2ccccc2nc(-c2ccccc2)n1CCCN1CCOCC1	2	·	·	1680	5	19*

Compound activity from PubChem BioAssay.
